Our source for the growth values is PubChem BioAssay (NCI).

The structures appear in SMILES notation. Values joined by “and” are separate entries in the source; they are usually repeats but may differ in a detail not shown here. Equal entries are not always repeated. This is part of a sample that, as a whole, favours compounds with a hit. Of some 83,000 tested, about 20% had one in any assay.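 Cells were grown in 96-well plates and exposed to the test compound at a single concentration for 48 hours; results are reported as percent growth, with values below 10 considered active.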 Unmarked numbers belong to inactive results. Active and inactive are the calls of the source.

The test system of this experiment is NCI/ADR-RES ovarian. Nature of the experiment: NCI-60 one-dose screen, 48 h (100 = growth as untreated, 0 = no growth, -100 = all killed). Conditions: 10 µM unless noted. The method, then:
Growth inhibition of the NCI/ADR-RES human […] tumor cell line is measured as a screen for anti-cancer activity. Cells are grown in 96 well plates and exposed to the test compound for 48 hours. Compounds are tested at a single concentration, which is 10^-5 M for most compounds. The reported endpoint is percent growth (GI% or GIPRCNT), where numbers from 0 - 100% represent growth inhibition, and numbers from -100% - 0 represent cell death. For example, a value of 40 represents 60% growth inhibition. A value of 0 means no net growth occurred over the course of the experiment. A value of -40 indicates 40% of cells at the beginning of the experiment died by the end of the experiment. A value of -100 means all cells are dead at the end of the experiment.
NCI-60 Human Tumor Cell Lines Screen was performed using the standard one-dose NCI protocol, which is described in more detail at https://dtp.cancer.gov/discovery_development/nci-60/default.htm.
Compounds with GIPRCNT values below 10 were considered active. Activity score was based on GIPRCNT using the following formula: […]
Score is 0 for GIPRCNT values of 100 or above, 50 for GIPRCNT values of 0, and 100 for GIPRCNT values of -100.
As to `Cn1c(SCC(=O)c2ccc(F)cc2)nc2ccccc2c1=O`, the growth was 93.6%.

Take `CCCCCCCCCC(=O)NC(C)(C)C(=O)N1CCC[C@H]1C(=O)N[C@@H](CC(C)C)C(=O)N[C@@](C)(CC)C(=O)N[C@@H](CCC(N)=O)C(=O)N[C@H](CCC(N)=O)C(=O)NC(C)(C)C(=O)NC(C)(C)C(=O)N[C@@H](CCC(N)=O)C(=O)N[C@H](CC(C)C)C(=O)N[C@H](CO)CC(C)C`: the growth was -83% (active) and 0.971% (active). The same measure for `Cc1ccc(CSC2=C(Cl)CN(c3ccc(Cl)cc3)C2=O)cc1`: 103%. With `O=C1[C@@H]2Cc3c([nH]c4ccccc34)[C@@H](c3ccc(Cl)cc3)N2C(=O)CN1C1CCN(Cc2ccccc2)CC1`, the growth was 51.2%. With `NCCNC(=O)c1cccc(COc2ccccc2NC(=O)c2cc(Br)c(Br)[nH]2)c1`, the growth was 96.7%. In the case of `Cn1cc(-c2nnc(N)nc2-c2c[nH]c3ccc(Br)cc23)c2cc(Br)ccc21`, the growth was 110%. On to `Cc1ccc(/C(N)=N/C(N)=N/c2nc3ccccc3s2)cc1`, for which the growth was 31.1%. The same measure for `C/C(=C(/C)C1CC1CCNC1CCC(NC(=O)OC(C)(C)C)CC1)c1ccccc1` (stereo not given): 75.7%; for `CCCCSC1=C(Cl)CN(c2ccc(Cl)cc2)C1=O`: 103%; for `CN1CCN(Cc2ccc(NC(=O)c3cncc(C#Cc4cnc5ccc(OCC6COC6)nn45)c3)cc2C(F)(F)F)CC1`: -34.4% (active).

On to `O=C(CSc1nc2ccccc2c(=O)n1-c1ccccc1)N/N=C/c1ccc(Oc2ccc(Cl)cc2)cc1`, for which the growth was 52.7%. The same measure for `O=C1Nc2ccc(F)cc2/C1=C\C(=O)c1ccc(NS(=O)(=O)c2ccccc2)cc1`: 96.7%. With `Cn1cc(-c2nn3cc(-c4ccncc4)nc3s2)c2cc(F)ccc21` the figure was 78.7%; with `N#Cc1nc(-c2ccccc2)oc1N1CCC(C2(C(F)(F)F)N=N2)CC1`, 102%.

For the molecule `NC1C2CCC1CN(c1cnc(C(=O)Nc3cc(F)cc4cccnc34)cn1)C2` (stereo not given), the growth is 79.4%. The same measure for `Cc1ccc(C(=O)Nc2ccc(CNCCN3CCNCC3)c(C(F)(F)F)c2)cc1C#Cc1cnc2cccnn12`: 71.6%; for `O=C(CSc1nnc(-c2ccc(Cl)cc2)n1-c1ccccc1)Nc1cccc(F)c1`: 37%; for `Cc1cc(Br)ccc1-n1cc(C#N)c(N)c1C(=O)c1ccc(Br)cc1`: 103%. With `C=C(C)[C@@H]1CC[C@]2(C(=O)O)CC[C@]3(C)[C@H](CC[C@@H]4[C@@]5(C)C/C(=C/c6ccccn6)C(=O)C(C)(C)[C@@H]5CC[C@]43C)[C@@H]12` the figure was 37.4%; with `O=[N+]([O-])c1ccc(NC(=S)NNC(=S)Nc2ccc(F)cc2)cc1`, 84.2%. The same measure for `CN1CCN(Cc2ccc(NC(=O)c3cncc(C#Cc4cnc5ccc(OCCCS(C)(=O)=O)nn45)c3)cc2C(F)(F)F)CC1`: 75%; for `CN1CCN(c2ccc(Nc3nc(NCCCNS(=O)(=O)c4ccc(Cl)cc4)c4sccc4n3)cc2)CC1`: 47.7%; for `NS(=O)(=O)c1ccc(CCn2c(-c3ccc(C(=O)O)cc3)nc(-c3ccccc3)c2-c2ccccc2)cc1`: 105%. With `CC1=C(SCC(=O)OCCCCCC(C)C)C(=O)c2ccccc2C1=O`, the growth was 100%. With `O=S(=O)(Oc1ccc(-c2cn3ccoc3n2)cc1)C1CCCCC1`, the growth is 97.8%.

`O=C(CN1CCN(c2cc(=O)[nH]c3ccc(F)cc23)CC1)N(c1ccccc1)c1ccccc1`: the growth was 102%. The same measure for `CCOC(=O)C(=O)Nc1ccc2c(ccn2C(=O)c2cccc(F)c2)c1`: 100%; for `C/C(=N\NC(N)=S)c1nnn(-c2ccc([N+](=O)[O-])cc2)c1C`: 98.8%. The same measure for `COC(=O)c1cccc(NC2=C(Cl)C(=O)c3nc(C)ccc3C2=O)c1`: 89.7%; for `Cc1ccc2c(n1)C(=O)C(Cl)=C(Nc1cccc(C(=O)OC(C)(C)C)c1)C2=O`: 93.9%; for `Brc1ccc2[nH]cc(-c3nn4cc(-c5nccs5)nc4s3)c2c1`: 15.8%.

As for `COc1ccc(/C=N\NC(=O)c2cnn(CC(O)c3ccccc3)c2N)cc1OCc1ccc(Cl)cc1` (stereo not given), the growth is 72.2%. On to `CCOC(=O)c1ccc(NC2=CC(=O)C(C)=C(C)C2=O)cc1`, for which the growth was 65.4%. With `COc1cc(-c2nc(-c3ccccc3)[nH]c2-c2ccnc(NCCCNS(=O)(=O)c3ccc(C)cc3)n2)ccc1F` the figure was 89.8%; with `COc1ccc(OC)c(NC(=O)CCCCCCNC(=O)C(O)(O)C(F)(F)F)c1`, 32.8%; with `N#Cc1c(-c2cccs2)cc(-c2cnccn2)nc1SCC(=O)N/N=C/c1ccccc1`, 37%. The same measure for `CCOC(=O)c1c(NCC(=O)Nc2cccc([N+](=O)[O-])c2)sc(C(C)=O)c1C`: -28.3% (active); for `Oc1ccc(-c2nc3ccc(/C(=N\N=C\c4ccc(Cl)cc4)c4ccccc4)cc3[nH]2)cc1`: 93%; for `COc1ccc(OC)c(CCn2cncc2-c2c[nH]c3ccc(Cl)cc23)c1`: 29.8%. The same measure for `Cc1ccc(-c2cc3nc(C(Cl)Cl)nc(-c4ccc(S(=O)(=O)N(C)C)cc4)n3n2)cc1`: 78.8%.
